The values below come from PubChem BioAssay (Tox21).

Several values for one entry are separate records, joined by “and”; a condition that tells them apart may be missing. Equal values may be shown once. Inconclusive results are not listed. A call without a number means that no potency is given here. Some structures have more than one record in an assay (separate samples or runs), and their calls can disagree. Activity calls are given as the source filed them. Calls come from the whole dose curve; as a rule, active = well fitted cell-killing curve with a large enough effect in the repeat runs; inconclusive = weak or mixed curves, or effect the other way; inactive = no such curve, though single readings can be large or run the other way.
Potency is the fitted concentration of half-maximal effect.

The test can be described thus: qHTS assay to identify small molecule antagonists of the retinoid-related orphan receptor gamma (ROR-gamma) signaling pathway - cell viability counter screen (AID 1159520). Note: nearly all actives have a fitted effect of over 50% in size. The conditions noted are these: Tet-on RORgamma CHO cells viability, ATP luminescence, 16 h; series mostly up to 92.4 µM. The text has this: U.S. Tox21 Program National Center for Advancing Translational Sciences [NCATS] NIH Chemical Genomics Center [NCGC] U.S. Environmental Protection Agency [EPA] National Institutes of Environmental Health Sciences [NIEHS] National Toxicology Program [NTP] U.S. Food and Drug Administration [FDA] Tox21 Assay Overview: Nuclear steroid hormone receptors are involved in many biological processes including inflammatory responses, cell proliferation, and apoptosis. Environmental factors or compounds disrupting these nuclear receptor pathways and gene expression may promote susceptibility to immunotoxicants and autoimmune diseases. One important group of these expression factors are the retinoid-related orphan receptors. To assess compounds that may interfere with the retinoid-related orphan receptor gamma (ROR-gamma) transcription factor, a cell-based luciferase assay was used. The CHO cell-based assay utilizes a TET-inducible ROR expression factor and ROR response element-LUC reporter gene. Reporter gene activity was induced using Doxycycline Hyclate and measured after 16 hr incubation. Tet-on ROR gamma CHO cells were used to screen against the Tox21 10K compound library for cytotoxicity by measuring the viability of the cells based on the quantitation of the ATP.
Tox21 Assay Protocol Summary: Tet-on ROR gamma CHO cells were dispensed at 1,000 cells in 4 uL of culture medium per well into white wall/solid bottom 1536-well plates using a Multidrop Combi (Thermo Scientific, Waltham, MA) dispenser. Following incubation at 37 C and 5% CO2 for 4 hr, 23 nL of compounds dissolved in DMSO, positive controls or DMSO only were transferred by a Pintool station (Kalypsys, San Diego, CA) and after 2 hr incubation at 37 C, one ul of 1 uM (final concentration) of Doxycycline Hyclate was added to all the wells by using a Flying Reagent Dispenser (FRD) (Aurora Discovery, San Diego, CA). After 16 hr incubation at 37 C and 5% CO2, 5 uL of CellTiter-Glo reagent (Promega Corporation, Madison, WI) was added to each assay plate using FRD. After 30 min incubation at room temperature, luminescence was quantified on a ViewLux plate reader (Perkin Elmer, Waltham, MA).
(qHTS replaces the single test concentration by a dilution series.)
Consider `Cc1ccc(N(C)C)cc1`, for which the Potency result was “inactive”.

For the compound `CCCCCCCCCCCCCCCO`, the Potency result is “inactive”.

Turning to `O=C(CC(C(=O)OC1CCCCC1)S(=O)(=O)O)OC1CCCCC1` (stereo not given), the Potency result is “inactive and 53.8 µM (active)”.

With `CC(=O)Nc1cccc(O)c1`, the Potency result is “inactive”.

Regarding `O=C(OCCOCCOC(=O)c1ccccc1)c1ccccc1`, the Potency result was “inactive”.

For the compound `CCCCCCCCCCCCS`, the Potency entry was “inactive”.

With `Oc1cccc2ccccc12`, the Potency entry is “inactive”.

Turning to `CCCC(C)=O`, the Potency entry was “inactive”.

For the compound `CCCCC(CC)COC(=O)CS` (stereo not given), the Potency entry was “inactive”.

On to `CCCCCCCCCC`, for which the Potency result is “inactive”.

For `ON=C1CCCCC1`, the Potency entry was “inactive”.

On to `Cc1occc(=O)c1O`, for which the Potency result was “inactive”.

For the compound `COc1ccc(Cl)cc1C(=O)NCCc1ccc(S(=O)(=O)NC(=O)NC2CCCCC2)cc1`, the Potency entry is “inactive”.

Regarding `C[C@H]1C[C@@H]2[C@H]([C@@H](O)C[C@@]3(C)[C@H]2CC[C@]3(O)C(=O)CO)[C@@]2(C)C=CC(=O)C=C12`, the Potency result was “inactive”.

Turning to `OCCOCCOCCO`, the Potency entry was “inactive”.

On to `CCCCCCCCCCCCOCCO`, for which the Potency result is “inactive”.

With `Nc1ccccc1[N+](=O)[O-]`, the Potency entry was “inactive”.

Consider `CC(O)COCC(C)O` (stereo not given), for which the Potency result is “inactive”.

For `CC1=CC(=O)NS(=O)(=O)O1`, the Potency result was “inactive”.

In the case of `O=c1[nH]c(=O)n([C@H]2CCCO2)cc1F`, the Potency entry was “inactive”.

Turning to `CCc1ccc(CCOc2ccc(CC3SC(=O)NC3=O)cc2)nc1` (stereo not given), the Potency entry is “inactive”.

Regarding `Nc1cc([N+](=O)[O-])ccc1O`, the Potency entry is “inactive”.

Regarding `O=C1CCC(N2C(=O)c3ccccc3C2=O)C(=O)N1` (stereo not given), the Potency entry is “inactive”.

As for `CCCCCCCC(=O)OC`, the Potency result is “inactive”.

`CC(c1cc2ccccc2s1)N(O)C(N)=O` (stereo not given): the Potency result was “inactive”.

For the compound `CC(C)(C)[C@@H](O)[C@@H](Cc1ccc(Cl)cc1)n1cncn1`, the Potency entry is “inactive”.

On to `CC(=O)Nc1ccccc1`, for which the Potency entry is “inactive”.

`Cc1cccnc1`: the Potency result is “inactive”.

On to `CC(=O)OCC(=O)[C@@]12N=C(C)O[C@@H]1C[C@H]1[C@@H]3CCC4=CC(=O)C=C[C@]4(C)[C@H]3[C@@H](O)C[C@@]12C`, for which the Potency result is “inactive”.

Turning to `CCCCCCOCCO`, the Potency result is “inactive”.

Regarding `CCOC(=O)NNc1nncc2ccccc12`, the Potency result was “inactive”.

`O=C(O)c1ccc2c(c1)C(=O)OC2=O`: the Potency result was “inactive”.

`O=S1(=O)CC=CC1`: the Potency entry is “inactive”.

On to `COc1ccc2cc([C@H](C)C(=O)O)ccc2c1`, for which the Potency entry was “inactive”.

As for `c1c[nH]cn1`, the Potency result is “inactive”.

On to `C#CCN(C)Cc1ccccc1`, for which the Potency result was “inactive”.

As for `O=C(O)CCCC[C@@H]1SC[C@@H]2NC(=O)N[C@@H]21`, the Potency entry is “inactive”.

As for `CCCCC(CC)COC(=O)C(C#N)=C(c1ccccc1)c1ccccc1` (stereo not given), the Potency result was “inactive”.

Take `CC(=O)CC(=O)Nc1ccccc1`: the Potency entry is “inactive”.

Take `CCCCCCCCCCCCc1ccccc1`: the Potency result was “inactive”.
